# Assay outcomes: PubChem BioAssay, National Center for Advancing Translational Sciences (NCATS)
# TDP1 cell CPT – DT40-hTDP1 cell growth loss with CPT | chicken DT40 Tdp1-/-;hTDP1 cells + 20 nM CPT, ATP luminescence, 48 h | AID 686979 | 420,000 tested, 12% active | Potency, µM (top dose mostly 46.2 µM), without a hit: at the top dose activity change, negative = growth inhibition, actives largely listed as inhibitors; also: nearly all actives have a fitted effect of over 55% in size
#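 Chicken DT40 Tdp1-/- cells complemented with human TDP1, 400 cells/well, exposed to compounds plus 20 nM camptothecin for at least 48 h at 37 C; viability read as ATP content by CellTiter-Glo luminescence.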
# TDP1 cell noCPT – qHTS for Inhibitors of human tyrosyl-DNA phosphodiesterase 1 (TDP1): qHTS in cells in absence of CPT | DT40 Tdp1-/- hTDP1 cells, no CPT, ATP luminescence, 48 h | Potency, µM (titrated, usually from 46.2 µM), inactives show at the highest dose activity change, negative = growth inhibition, hits mostly inhibitors | 420,000 tested, 15% active | AID 686978, 2013; also: nearly all actives have a fitted effect of over 55% in size
#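 Stably hTDP1-transfected Tdp1-null chicken DT40 cells were treated with library compounds minus camptothecin and grown for at least 48 hr at 37 °C, after which cellular ATP was quantified by luminescence.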
# RORgamma inh – inhibitors of mouse ROR gamma transcriptional activity; 310,000 tested, 5.4% active; P51450; AID 2551; Potency, µM (highest dose often 53.6 µM), for the others: at the top dose activity change, negative = inhibition, actives largely listed as inhibitors; Drosophila S2 Gal4-RORgamma UAS-luciferase reporter, 20 h; also: nearly all actives have a fitted effect of over 60% in size
#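 In this cell-based reporter format, copper sulfate (700 uM final) drives Gal4–ROR gamma fusion expression from a metallothionein promoter in Drosophila Schneider cells; compounds preincubated 1 hr, reporter read after 20 hr at ambient temperature.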
# TDP1 inh – TDP1 (human) enzyme inhibition; Q9NUW8; recombinant TDP1, AlphaScreen DNA substrate cleavage; Potency, µM (top dose mostly 130 µM), for inactives: at the top dose activity change, negative = inhibition, actives largely listed as inhibitors; 350,000 tested, 0.28% active; also: nearly all actives have a fitted effect of over 40% in size
# Target sequence (Q9NUW8 whole entry, looked up): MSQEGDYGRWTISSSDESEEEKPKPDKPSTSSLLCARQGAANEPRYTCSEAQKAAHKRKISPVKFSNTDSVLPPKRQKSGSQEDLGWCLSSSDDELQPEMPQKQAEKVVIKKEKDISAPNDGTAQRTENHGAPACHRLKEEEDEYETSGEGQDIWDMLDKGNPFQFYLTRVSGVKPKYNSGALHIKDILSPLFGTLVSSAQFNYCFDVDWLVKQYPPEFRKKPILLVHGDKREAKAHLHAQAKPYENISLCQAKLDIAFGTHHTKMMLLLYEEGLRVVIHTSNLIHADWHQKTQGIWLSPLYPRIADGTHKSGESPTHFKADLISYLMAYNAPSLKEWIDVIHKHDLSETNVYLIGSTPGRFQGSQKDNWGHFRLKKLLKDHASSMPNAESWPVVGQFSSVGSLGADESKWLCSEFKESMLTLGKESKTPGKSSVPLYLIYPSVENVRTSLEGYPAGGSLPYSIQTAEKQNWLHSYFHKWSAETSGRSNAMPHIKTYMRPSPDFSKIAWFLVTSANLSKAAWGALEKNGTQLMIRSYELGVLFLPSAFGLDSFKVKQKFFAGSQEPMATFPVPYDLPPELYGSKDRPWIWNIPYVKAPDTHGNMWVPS
#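 Compounds were preincubated with Tdp1 (1 nM final) for 15 min at room temperature before substrate (15 nM final) started a 5 min reaction; beads (10 ug/ml final) were then added for 10 min before AlphaScreen detection.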
# Gal4-VP16 FLuc – counter-screen for ROR gamma inhibitors: Gal4-VP16 reporter; Drosophila S2 Gal4-VP16 UAS-luciferase, luminescence, 20 h; Potency, µM (titrated, usually from 53.6 µM), for inactives: at the highest dose activity, negative = inhibition, most hits filed as inhibitors; 310,000 tested, 3.5% active; AID 2546;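 also: Gal4-VP16 expression switched on by copper sulfate through the metallothionein promoter; nearly all actives have a fitted effect of over 50% in size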
# * hit, by the source's call; ? = inconclusive; . = no result given; ! = a repeat was not active; [ ] = dose if it differs, or a comment. The list is not random: actives were taken first. Their share in the collection is about 19%. Calls follow the shape of the dose curve; as a rule, active = well fitted curve in the direction sought with a large enough effect; inconclusive = small, poorly fitted or top-dose-only effect, or another doubt; inactive = no such curve, though single readings can be large; an effect the other way counts as inactive or inconclusive. % is scaled to controls: 0 for no effect and ±100 for the full control effect; potency is read from the fitted curve at half-maximal effect.
SMILES,TDP1 cell CPT,TDP1 cell noCPT,RORgamma inh,TDP1 inh,Gal4-VP16 FLuc
O=C(NNC(=O)c1cccnc1SCc1cccc([N+](=O)[O-])c1)c1ccccn1,4.61µM*,2.59µM*,3.55µM*,10.3%,5.01µM*
COc1ccc(Nc2ncnc3sccc23)cc1OC,-23.6%,-18.4%,-5.8%,.,-22.2%
CCCCCn1c(S(=O)(=O)O)nc2ccccc21,-16.7%,-16.6%,-2.0%,-4.9%,-0.5%
CCOC(=O)c1sc2ncnc(N3CCN(C)CC3)c2c1C,?,?,-0.6%,0.0%,-24.6%[10 µM]
CN(Cc1ccccc1)C(=O)[C@@H]1CCCN1C(=O)[C@@H]1CCCN1C(=O)c1cccs1,-2.3%,-2.1%,.,.,.
COc1ccc(S(=O)(=O)N2CCCCCC2)cc1NC(=O)c1c2c(nc3ccccc13)CCN(Cc1ccccc1)C2,16.4µM*,?,33.4%,7.9%,-14.2%
CCN(c1ccc(OC)cc1)S(=O)(=O)N1CCCC(C(=O)NCc2cccc(C)c2)C1 (stereo not drawn),?,?,0.2%,.,4.5%
Clc1ccccc1-c1ncc(-c2ccccc2)o1,6.6%,?,22.2%[1.91 µM],.,-15.7%
COCCCNC(=O)c1cnc2sc(N3CCCCC3)nn2c1=O,-6.6%,-12.4%,.,2.6%,.
N/C(=N\OC(=O)CCCc1ccccc1)c1ccccc1,1.2%,9.2%,41.9%,56.2µM*,23.3%
COc1ccc(-c2csc(NC(=O)[C@H](C)N3C(=O)C4CC=CCC4C3=O)n2)cc1OC (stereo partly drawn),?,?,.,2.5%,.
COc1ccc(-c2nc(-c3cc4cc(Br)ccc4oc3=O)cs2)cc1,-21.0%,-15.7%,.,4.4%,.
CC(C)(C)c1ccc(C(=O)NC(=S)N2CCCCCC2)cc1,18.4µM*,13µM*,0.282µM*,3.0%,0.501µM*
O=C(Cn1c(=O)n(-c2cccc(Cl)c2)c(=O)c2sc3ccccc3c21)N1CCCC1,?,14.6µM*,.,1.3%,.
CCN(CC)c1ccc(/C=N/NC(=O)C2CC2)cc1,?,?,9.0%,5.5%,18.5%
CCOc1cccc2sc(N(Cc3cccnc3)C(=O)c3ccco3)nc12,?,?,.,-7.8%,.
CCOC(=O)C1CCCN(C(=O)CSCc2ccccc2)C1 (stereo not drawn),-3.6%,-5.3%,37.5%,-1.0%,-0.5%
CC(OC(=O)C1CCN(c2ccc(C(F)(F)F)cn2)CC1)C(=O)NC1CCCCC1C (stereo not drawn),?,?,.,0.8%,.
C=C(C)C(=O)Nc1cccc(C2=NOC3(C2)C[C@H](C(N)=O)N(C(=O)CC#N)C3)c1 (stereo partly drawn),1.9%,6.8%,4.5%,-8.3%,4.7%
Cc1cc(C)cc(NC(=O)CN2CCCN(S(=O)(=O)c3ccc(Br)s3)CC2)c1,?,?,-1.6%,5.9%,-0.3%
CCN(CCCNC(=O)c1cc2c(Cl)nc3ccccc3c2s1)Cc1ccccc1,?,23.1µM*,.,1.2%,.
COc1ccc(-c2nc3ccc(C(=O)NCc4ccccc4)cc3nc2-c2ccc(OC)cc2)cc1,?,14.6µM*,.,-5.2%,.
CCN(C(=O)CCc1ccccc1)C1CCCCC1,?,?,15.1%,-3.2%,-6.2%
COc1ccc(OC)c(NC(=O)c2nc(SCc3ccccc3F)ncc2Cl)c1,10µM*!,14.1µM*!,.,4.7%,.
O=C(COC(=O)C1c2ccccc2Oc2ccccc21)Nc1ccc2c(c1)OCO2,?,-27.7%,40.8%,7.8%,3.5%
SMILES,TDP1 cell CPT,TDP1 cell noCPT,RORgamma inh,TDP1 inh,Gal4-VP16 FLuc
CCOc1cc(/C=N\Nc2nc(Nc3ccccc3)nc(N3CCOCC3)n2)ccc1OC(=O)c1ccco1,18.4µM*,8.2µM*,-28.8%[10 µM],3.4%,-6.8%
CCCn1c(SCC(=O)Nc2ccccc2CC)nnc1C(C)C,20.6µM*,18.4µM*,7.9%,0.0%,9.6%
COc1ccccc1CNC(=O)c1cc(C)nc2ccccc12,-29.7%,?,52.7%,.,8.3%
Cc1cc(C)c(O)c(CN(C)Cc2cc(Cl)cc(Cl)c2O)c1,?,16.4µM*,.,.,.
CC(Oc1ccc(Cl)cc1Cl)C(=O)Nc1ccc(N2CCN(C)CC2)cc1 (stereo not drawn),?,18.4µM*,7.7%,2.2%,-8.3%
CC(=O)c1ccc(N2CCN(C(=O)C3CCN(S(=O)(=O)c4cccc5nonc45)CC3)CC2)cc1,?,23.1µM*,.,-2.5%,.
COc1ccc(C)cc1NC(=O)c1ccc(CN2CCN(c3ccccc3)CC2)cc1,?,?,16.8%,5.6%,-4.3%
CCC(=O)NC(c1ccc(OC)cc1)c1cc(Cl)c2cccnc2c1O (stereo not drawn),5.8µM*,6.51µM*,-31.0%,11.1%,2.3%
CC(C)(C)NC(=O)C(c1ccc(O)cc1)N(C(=O)Cn1nnc(-c2ccc(F)cc2)n1)c1ccccc1F (stereo not drawn),?,16.4µM*,10.0%,5.1%,-1.7%
COc1cccc(/C=N/NC(=O)c2ccc(N(C)S(=O)(=O)c3ccccc3)cc2)c1OC,-23.0%,?,18.5%,2.6%,3.6%
CCOC(=O)c1[nH]c(C)c(/C(O)=C2\C(=O)C(=O)N(CCN3CCOCC3)C2c2ccco2)c1C (stereo not drawn),9.1%,26.9%,5.7%,-3.6%,4.9%
CCOc1ccc(-c2nc(CSCC(=O)NCC3CCCO3)c(C)o2)cc1 (stereo not drawn),-25.1%,-9.6%,?,5.3%,-13.0%
CCCn1nnc(NC(=S)NC(=O)c2ccccc2OC)n1,?,18.4µM*,.,0.9%,.
C[C@]12CCC3c4ccc(OC(=O)c5ccccc5)cc4CCC3C1CCC2=O (stereo partly drawn),19.4%,0.0%,10.1%,3.6%,-14.1%
Nn1c(SCC(=O)NCC2CCCO2)nnc1-c1ccc(OC(F)F)cc1 (stereo not drawn),-8.4%,0.0%,.,89.1µM*,.
COc1ccccc1C/C(N)=N/OC(=O)/C=C/c1ccccc1,?,-3.8%,5.62µM*,0.6%,-25.9%
Cc1c(O)ccc2c3c(c(=O)oc12)CCC(C)C3 (stereo not drawn),23.1µM*,11.6µM*,-33.4%,3.2%,?
COc1cc(NC(=S)NCc2cccs2)cc(OC)c1,?,?,5.01µM*,0.0%,11.2µM*
CS(=O)(=O)c1ccccc1NC(=O)COc1ccccc1C(=O)Nc1ccccc1,11.2µM*,11.2µM*,.,.,.
Cc1cc(C)nc(N/N=C/c2ccccc2OCc2ccc(Cl)cc2)n1,16.4µM*,?,10µM*,4.1%,?
CN1CCN(C2=C(Cl)C(=O)C(c3cnc(N4CCCCC4)s3)=C(Cl)C2=O)CC1,2.06µM*,1.64µM*,-12.8%,5.7%,0.2%
